Active and inactive are the calls of the source. How the source made its calls: active means hit-call score of the fitted dose curve at least 0.9, where 1 is the maximum; inactive means score below 0.9.

Chain of human Receptor-type tyrosine-protein phosphatase F (PTPRF/LAR), PTPRF (gene 5792) (P10586 whole entry, looked up): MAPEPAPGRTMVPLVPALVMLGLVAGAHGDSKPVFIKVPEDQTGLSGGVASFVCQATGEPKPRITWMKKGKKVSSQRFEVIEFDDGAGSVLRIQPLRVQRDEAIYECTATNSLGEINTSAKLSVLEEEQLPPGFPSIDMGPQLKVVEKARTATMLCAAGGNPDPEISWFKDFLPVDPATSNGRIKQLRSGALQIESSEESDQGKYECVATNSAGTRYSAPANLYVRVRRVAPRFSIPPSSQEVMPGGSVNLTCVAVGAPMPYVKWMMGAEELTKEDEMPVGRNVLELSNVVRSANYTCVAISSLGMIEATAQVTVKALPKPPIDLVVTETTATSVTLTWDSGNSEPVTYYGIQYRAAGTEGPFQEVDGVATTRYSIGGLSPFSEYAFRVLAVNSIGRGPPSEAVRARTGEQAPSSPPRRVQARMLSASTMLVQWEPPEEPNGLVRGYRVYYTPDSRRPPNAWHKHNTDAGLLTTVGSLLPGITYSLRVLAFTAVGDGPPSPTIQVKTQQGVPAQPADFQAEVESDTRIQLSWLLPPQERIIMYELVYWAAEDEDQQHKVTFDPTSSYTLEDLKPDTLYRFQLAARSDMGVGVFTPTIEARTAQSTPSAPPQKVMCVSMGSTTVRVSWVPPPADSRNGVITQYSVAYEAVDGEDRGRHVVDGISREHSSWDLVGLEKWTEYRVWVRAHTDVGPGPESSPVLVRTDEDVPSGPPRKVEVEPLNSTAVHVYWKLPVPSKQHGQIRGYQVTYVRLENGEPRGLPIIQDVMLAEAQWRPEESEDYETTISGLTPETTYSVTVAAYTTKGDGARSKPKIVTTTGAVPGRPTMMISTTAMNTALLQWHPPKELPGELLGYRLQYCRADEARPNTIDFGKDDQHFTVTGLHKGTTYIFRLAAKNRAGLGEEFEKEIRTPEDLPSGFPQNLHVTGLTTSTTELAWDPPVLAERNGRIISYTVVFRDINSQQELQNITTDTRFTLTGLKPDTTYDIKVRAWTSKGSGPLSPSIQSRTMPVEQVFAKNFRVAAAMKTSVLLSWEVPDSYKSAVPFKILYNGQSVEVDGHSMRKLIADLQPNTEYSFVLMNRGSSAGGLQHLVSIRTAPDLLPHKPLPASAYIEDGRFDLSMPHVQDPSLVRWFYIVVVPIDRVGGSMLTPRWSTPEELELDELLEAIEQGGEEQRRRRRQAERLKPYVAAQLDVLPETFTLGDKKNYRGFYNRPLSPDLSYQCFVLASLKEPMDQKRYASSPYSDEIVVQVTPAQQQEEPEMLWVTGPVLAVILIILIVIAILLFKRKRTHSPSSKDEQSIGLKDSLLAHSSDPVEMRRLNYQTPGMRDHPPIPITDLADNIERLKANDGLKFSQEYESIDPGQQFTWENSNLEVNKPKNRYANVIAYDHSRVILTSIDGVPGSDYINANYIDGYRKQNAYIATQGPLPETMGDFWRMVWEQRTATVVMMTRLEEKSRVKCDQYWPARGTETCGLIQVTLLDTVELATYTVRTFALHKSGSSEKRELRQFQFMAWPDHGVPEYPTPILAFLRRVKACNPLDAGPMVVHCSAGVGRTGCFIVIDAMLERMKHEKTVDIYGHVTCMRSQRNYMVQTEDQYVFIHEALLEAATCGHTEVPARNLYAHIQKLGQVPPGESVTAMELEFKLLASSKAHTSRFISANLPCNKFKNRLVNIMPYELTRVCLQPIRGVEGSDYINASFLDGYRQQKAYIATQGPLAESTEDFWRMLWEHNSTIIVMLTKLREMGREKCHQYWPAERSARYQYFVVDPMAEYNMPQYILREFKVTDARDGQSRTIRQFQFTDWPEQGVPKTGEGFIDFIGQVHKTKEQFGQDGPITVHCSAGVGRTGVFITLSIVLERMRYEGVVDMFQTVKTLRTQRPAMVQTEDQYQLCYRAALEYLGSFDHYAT

The experiment deals with human Receptor-type tyrosine-protein phosphatase F (PTPRF/LAR), PTPRF (gene 5792) (UniProt P10586). Description: ERF_TW_ENZ_hPTPRF: Eurofins (ERF) Enzymatic LeadHunter Assay for human Receptor-type tyrosine-protein phosphatase F (PTPRF/LAR). On the procedure:
ERF_TW_ENZ_hPTPRF is a biochemical, single-readout assay that uses extracted gene-proteins in a cell-free assay. Measurements were taken 1 hour after chemical dosing in a 96-well plate. See LAR Human Phosphatase Enzymatic Assay, Panlabs.ERF_TW_ENZ_hPTPRF is an assay component calculated from the ERF_TW_ENZ_hPTPRF assay. It is designed to measure enzyme activity using a type of enzyme reporter as detected by fluorescence intensity with spectrophotometry technology.Data from the assay component ERF_TW_ENZ_hPTPRF was analyzed at the assay endpoint, ERF_TW_ENZ_hPTPRF, in the positive analysis fitting direction relative to DMSO as the negative control and baseline of activity. Using a type of enzyme reporter, loss-of-signal activity can be used to understand changes in enzymatic activity as they relate to gene PTPRF. To generalize the intended target to other relatable targets, this assay endpoint is annotated to the phosphatase intended target family, where the subfamily is receptorasA tyrosine phosphatase.
Human recombinant protein phosphatase LAR expressed in E. coli is used. Test compound and/or vehicle is preincubated with 0.48 ng/ml enzymedouble dagger for 15 minutes at 37C in modified HEPES buffer pH 7.2. The reaction is initiated by addition of 10 uM DiFMUP for 60 minutes. Determination of the amount of DiFMU formed is read spectrofluorimetrically at 358 nm/450 nm. […]
In general, AC50 refers to the midpoint of the concentration-response curve, whichever way the signal moves. For the compound `O=C(/C=C/c1ccc(O)cc1)CC(=O)/C=C/c1ccc(O)cc1`, the AC50 is 5 µM (active).

(Values after PubChem BioAssay AID2284127 (EPA ToxCast).)
